We go through ten compounds from PubChem BioAssay AID1049 (The Scripps Research Institute Molecular Screening Center, 2008).

The structures appear in SMILES notation. About 780 (0.39%) of roughly 200,000 compounds were called active. This is one part of a sample in which actives are shown more often than they occur. Cut-off read from the data, not from the text of the source: active = TR-FRET ratio above about 2000; inactive = the rest.

A short description of this experiment: detection-format interference in TR-FRET ratio – biochemical, artefact control for PPARgamma SRC-2 agonist project, primary screen (AID 1049). The following applies: TR-FRET artefact counter-screen; at 8 µM; hits give high values. For orientation: TR-FRET usually uses a lanthanide donor and a delayed reading to cut background.
Consider `COc1cc(-n2c(=S)[nH]c3ccc(C)cc3c2=O)c(Cl)cc1Cl`, for which the TR-FRET ratio was 2140 (active).
As for `O=C(COC(=O)Cc1ccccc1)Nc1ccc(F)cc1`, the TR-FRET ratio was 1600 (inactive).
As to `CSC1=NP(=S)(SC)N(C)c2nc3n(c21)CCC3` (stereo not given), the TR-FRET ratio was 3350 (active).
Turning to `CCCn1c(C(=O)c2ccccc2OC)nc2ccccc21`, the TR-FRET ratio is 1400 (inactive).
`Cc1ccc(C)c(NC2=NCCCS2)c1`: the TR-FRET ratio is 1500 (inactive).
With `OC1/C(=C/c2ccc(C(F)(F)F)cc2)N2CCC1CC2` (stereo not given), the TR-FRET ratio is 1710 (inactive).
With `O=c1[nH]c(=O)n(-c2ccccc2)c(O)c1C=NC12CN3CN(CN(C3)C1)C2`, the TR-FRET ratio was 1500 (inactive).
Take `O=c1c2ccccc2nc(-c2ccccc2)n1-c1ccccn1`: the TR-FRET ratio was 1550 (inactive).
The result for `Cc1cccc(-n2c(O)c(C=NC34CN5CN(CN(C5)C3)C4)c(=O)[nH]c2=O)c1` reads 1640 (inactive); that for `CN(C)c1nc(N(C)C)nc(N(C#N)CCCl)n1`, 1800 (inactive).
